PubChem BioAssay (NCI)
Where “and” joins values, the source holds several entries; their conditions need not be identical. Equal entries are not always repeated. Compounds without any hit were thinned out: in the full panel of roughly 83,000, 20% have a hit.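 Single-dose data. Exposure time 48 hours. Values below 10 considered active.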 Values without a mark were called inactive. Calls of active or inactive are those of the source.

test system: MDA-MB-468 breast; assay: NCI-60 one-dose screen, 48 h (100 = growth as untreated, 0 = no growth, -100 = all killed); conditions: 10 µM unless noted

Compound	growth
Cc1nn2c(-c3nc4ccc(Cl)cc4[nH]3)c(-c3ccc(F)cc3)nc2s1	102%
Cc1ccc(-c2csc(/N=C3\C(=O)Nc4ccccc43)n2)cc1	-12.5% (active)
O=C(O)CCCl	94.6%
F	40.9% [6.87 mM]
CNC(=O)NN	107%
CCc1[nH]nc(-c2ccc(OC)cc2)c1-c1ccccc1OCCN(CC)CC	87.8%
COc1c(/C(C)=N/N=c2sc(C(C)=O)nn2-c2ccc(Cl)cc2)c(Oc2ccccc2)c(OC)c2occc12	106% and 98.8%
O=C1C(Cl)=C(NCc2ccco2)C(=O)c2ccccc21	25%
CN1CCN(Cc2ccc(NC(=O)c3cncc(C#Cc4cnn5cccnc45)c3)cc2C(F)(F)F)CC1	25.4%
COc1ccc(-c2cn3ccnc3c(-c3ccc4ncn(C5CCCCC5)c4c3)n2)cc1	2.59% (active)
COc1cc2nc(N3CCN(C(=O)C4COc5ccccc5O4)CC3)nc(N)c2cc1OC (stereo not given)	78.2% and 104%
O=C(NNC(=S)Nc1ccccc1)c1ccc(Nc2ncnc3c2cnn3-c2cccc(Br)c2)cc1	101%
O=Cc1ccc(O)c(O)c1	93.4%
CC(C)(C)CC(N)=O	101%
Nc1ccc(C2=NN(c3ccccc3)C(c3ccc(Cl)cc3)C2)cc1 (stereo not given)	62.6%
O=C(c1cnn2c1NC(c1ccc(F)cc1)C2)N1CCCCC1 (stereo not given)	107%
O=[N+]([O-])c1ccc(S(=O)(=O)NN=C2CCCCC2)cc1	115%
COc1cc(NC(=O)c2cccc(-c3cc(=O)c4c(O)c(OC)c(OC)cc4o3)c2)cc(OC)c1OC	59.9%
N#Cc1c(NC(=O)c2cccc(C(F)(F)F)c2)sc2c1CCC(=O)C2	-8.78% (active)
O=C1NC(=O)C(Cn2cnc3ccccc32)N1 (stereo not given)	99%

Compound	growth
CCCCc1ccc2nc(NC(=O)OC)[nH]c2c1	22.3%
O=C1NC(=S)S/C1=C\N1N=C(c2ccc(Cl)cc2)CC1c1ccc(F)cc1 (stereo not given)	92.3%
O=C(CSc1nnc2sc(Nc3cccc(Cl)c3)nn12)c1ccc(F)cc1	89.5%
CCOC(=O)C1=C(C)N=c2s/c(=C\c3ccccc3O)c(=O)n2C1c1ccc(OC)c2ccccc12 (stereo not given)	-77.6% (active)
CC(O)C(N)=O (stereo not given)	107%
CN(C)CCNc1ccc2ncc(C#Cc3cncc(C(=O)Nc4ccc(CN5CCN(C)CC5)c(C(F)(F)F)c4)c3)n2n1	-67.9% (active)
COC(=O)[C@@]12OC[C@]34[C@H]([C@@H](O)[C@@H]1O)[C@@]1(C)[C@H](O)C(=O)C=C(C)[C@@H]1C[C@H]3OC(=O)C(OC(C)=O)[C@@H]24 (stereo not given in full)	-11.6% (active)
N#Cc1cccc(/C=C(/C(=O)c2ccccc2)c2ccccc2)c1	48.9%
Cc1nn(-c2ccc(Br)cc2)c2nc3[nH]c(=O)[nH]c(=O)c3nc12	116%
Cc1ccc2c(n1)C(=O)C(Oc1ccc(F)cc1)=CC2=O	87.7%
OCCNCCNC(Cc1ccc(Cl)cc1)c1ccccc1 (stereo not given)	86.4%
CCN(CC)CCn1nc2c3c(cccc3c1=O)-c1ccccc1-2	25.9%
NC(N)=N/N=C(\c1ccccc1)C(O)c1ccccc1 (stereo not given)	99.8%
N=C(N)c1ccc(-c2ccc(-c3cc(Cl)cc(Cl)c3)s2)cc1	-77.6% (active)
CCN(CC)c1ccc(C(=O)c2ccccc2)cc1	105%
CCCCCCCCCCCCCCCC[N+](C)(C)CCN(Cc1ccc(OC)cc1)c1ncccn1	-49.2% (active) and -52.1% (active)
COc1ccc(C(=O)/C=C/c2c(Cl)c3c(c(OC)c2Cl)OCC(=O)N3)cc1	12.4%
Cc1nccc2c3ccc(OCc4cn(-c5ccc(Br)cc5)nn4)cc3n(CC(C)C)c12	5.61% (active)
CC(C)n1nc(C#Cc2cccc3cc(-c4cccc(C(F)(F)F)c4)ncc23)c2c(N)ncnc21	98.3%
O=S(=O)(Nc1ccc(I)c(Cl)c1)c1ccc(-c2cnc(C3CC3)o2)cc1	-9.49% (active)
